Results filed as inconclusive are left out. Activity calls are given as the source filed them. Unless noted, calls come from the whole dose curve; as a rule, active = well fitted curve in the direction sought with a large enough effect in the repeat runs; inconclusive = weak or mixed curves; inactive = no such curve, though single readings can be large; an effect the other way counts as inactive or inconclusive.
Tests used:
[1] = qHTS assay to identify small molecule antagonists of the glucocorticoid receptor (GR) signaling pathway - cell viability counter screen (AID 720693); note: nearly all actives have a fitted effect of over 55% in size; note: potency is the fitted concentration of half-maximal effect
[2] = qHTS assay for identifying genotoxic compounds that show differential cytotoxicity against isogenic chicken DT40 cell lines with known DNA damage response pathways - wild type cell line (AID 743012); note: nearly all actives have a fitted effect of over 60% in size; note: potency is the fitted concentration of half-maximal effect
In short: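 First, wild type DT40 cells were plated at 300 per well and equilibrated about 0.5 h at 37 C/5% CO2. Next, compounds in DMSO were added and exposure lasted 40 h. Finally, CellTiter-Glo was added for 30 min at room temperature and luminescence recorded.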

[3] = qHTS assay for identifying genotoxic compounds that show differential cytotoxicity against isogenic chicken DT40 cell lines with known DNA damage response pathways - Rev3 mutant cell line (AID 743014); note: nearly all actives have a fitted effect of over 55% in size; note: potency is the fitted concentration of half-maximal effect
[4] = qHTS assay for identifying genotoxic compounds that show differential cytotoxicity against isogenic chicken DT40 cell lines with known DNA damage response pathways - Rad54/Ku70 mutant cell line (AID 743015); note: nearly all actives have a fitted effect of over 60% in size; note: potency is the fitted concentration of half-maximal effect
[5] = qHTS assay to identify small molecule antagonists of the androgen receptor (AR) signaling pathway - cell viability counter screen (AID 743033; note: nearly all actives have a fitted effect of over 45% in size)
[6] = qHTS assay to identify small molecule antagonists of the androgen receptor (AR) signaling pathway using the MDA cell line - cell viability counter screen (AID 743041; note: nearly all actives have a fitted effect of over 45% in size)
In short: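 Cells were plated at 3,000 per well and left 5 h. Compounds in DMSO were then pinned in, followed by R1881. After 16 h at 37C, CellTiter-Fluor fluorescence gave viability.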

[7] = qHTS assay to identify small molecule antagonists of the thyroid receptor (TR) signaling pathway - cell viability counter screen (AID 743064); note: nearly all actives have a fitted effect of over 50% in size; note: potency is the fitted concentration of half-maximal effect
In short: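 Compounds were tested on GH3.TRE-Luc cells in the presence of T3 at 1 nM final. Following 23.5 h at 37 °C, cell viability was quantified by CellTiter-Fluor.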

[8] = qHTS assay to identify small molecule antagonists of the thyroid receptor (TR) signaling pathway (AID 743065); note: nearly all actives have a fitted effect of over 55% in size; note: potency is the fitted concentration of half-maximal effect
In short: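 Antagonism measured as loss of luciferase signal in GH3 cells stably carrying a TRE-luciferase reporter, co-treated with compound and T3 (1 nM final) for 23.5 h at 37 C. Viability was read in the same well by CellTiter-Fluor.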

[9] = test system: thyroid hormone receptor (rat, GH3 cells); assay: qHTS assay to identify small molecule agonists of the thyroid receptor (TR) signaling pathway (AID 743066; calls by dose curve)
[10] = biological target: Estrogen receptor (Homo sapiens) (UniProt P03372); assay: qHTS assay to identify small molecule agonists of the estrogen receptor alpha (ER-alpha) signaling pathway (AID 743075; calls by dose curve;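 note: HEK293 GripTite cells with ER-alpha and UAS-driven beta-lactamase reporter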)
Sequence of Estrogen receptor (Homo sapiens) (P03372 whole entry, looked up): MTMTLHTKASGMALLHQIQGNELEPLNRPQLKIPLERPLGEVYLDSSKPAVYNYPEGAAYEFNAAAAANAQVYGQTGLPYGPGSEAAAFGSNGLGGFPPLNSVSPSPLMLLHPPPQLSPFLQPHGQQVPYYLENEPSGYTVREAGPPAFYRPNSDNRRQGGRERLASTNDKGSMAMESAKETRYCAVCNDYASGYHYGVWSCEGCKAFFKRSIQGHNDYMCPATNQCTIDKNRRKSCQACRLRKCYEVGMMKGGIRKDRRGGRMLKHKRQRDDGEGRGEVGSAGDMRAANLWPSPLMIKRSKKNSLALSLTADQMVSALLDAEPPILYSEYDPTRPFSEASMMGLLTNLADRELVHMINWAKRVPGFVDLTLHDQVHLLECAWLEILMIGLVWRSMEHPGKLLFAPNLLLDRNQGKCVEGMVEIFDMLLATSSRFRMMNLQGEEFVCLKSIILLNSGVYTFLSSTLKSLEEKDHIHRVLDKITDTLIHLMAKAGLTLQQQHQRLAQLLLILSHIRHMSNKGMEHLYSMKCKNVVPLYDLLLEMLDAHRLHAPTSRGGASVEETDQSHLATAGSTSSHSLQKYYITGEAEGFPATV

[11] = biological target: Estrogen receptor (Homo sapiens) (UniProt P03372); assay: qHTS assay to identify small molecule agonists of the estrogen receptor alpha (ER-alpha) signaling pathway using the BG1 cell line (AID 743079); note: nearly all actives have a fitted effect of over 20% in size
[12] = qHTS assay to identify small molecule antagonists of the estrogen receptor alpha (ER-alpha) signaling pathway using the BG1 cell line (AID 743080; calls by dose curve;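 note: BG1 cells stimulated with 17beta-estradiol alongside compound; series mostly up to about 70 µM; nearly all actives have a fitted effect of over 25% in size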)
In short: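 Luminescence from a 4×ERE-luciferase reporter in BG1-Luc-4E2 cells served as read-out. Cells, pre-cultured 5 days in stripped-serum phenol-red-free medium, were exposed to compound with 17beta-estradiol co-stimulation for 21.5 h at 37 C.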

[13] = qHTS assay to identify small molecule antagonists of the estrogen receptor alpha (ER-alpha) signaling pathway using the BG1 cell line - cell viability counter screen (AID 743081);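 note: compound given together with 17beta-estradiol as the ER stimulus; series mostly up to about 70 µM; nearly all actives have a fitted effect of over 45% in size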
[14] = biological target: Aromatase (Homo sapiens) (UniProt P11511); assay: qHTS assay to identify aromatase inhibitors (AID 743083); note: series mostly up to about 70 µM; nearly all actives have a fitted effect of over 55% in size
Sequence of Aromatase (Homo sapiens) (P11511 whole entry, looked up): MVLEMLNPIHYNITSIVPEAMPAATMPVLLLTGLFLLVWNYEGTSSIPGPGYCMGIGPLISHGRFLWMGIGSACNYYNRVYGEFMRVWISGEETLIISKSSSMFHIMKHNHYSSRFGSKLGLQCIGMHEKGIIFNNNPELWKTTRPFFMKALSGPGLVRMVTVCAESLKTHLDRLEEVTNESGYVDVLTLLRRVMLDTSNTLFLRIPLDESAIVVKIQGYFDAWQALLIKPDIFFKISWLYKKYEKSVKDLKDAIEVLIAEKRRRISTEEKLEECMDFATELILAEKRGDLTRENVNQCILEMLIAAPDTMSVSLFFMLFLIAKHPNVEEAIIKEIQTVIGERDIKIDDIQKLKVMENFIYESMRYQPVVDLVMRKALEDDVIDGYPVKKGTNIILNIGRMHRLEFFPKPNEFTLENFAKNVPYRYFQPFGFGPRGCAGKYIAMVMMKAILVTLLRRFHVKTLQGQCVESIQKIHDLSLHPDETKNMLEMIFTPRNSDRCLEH

[15] = biological target: Estrogen receptor (Homo sapiens) (UniProt P03372); assay: qHTS assay to identify small molecule antagonists of the estrogen receptor alpha (ER-alpha) signaling pathway (AID 743069; active = well fitted curve in the direction sought with a large enough effect in the signal ratio in the repeat runs, not every such curve was filed as active; the % refers to the signal ratio)
In short: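 ER-alpha-UAS-bla GripTite HEK293 line; 2% charcoal-stripped FBS overnight; plated, 4 hr 37C/5% CO2; cpd in DMSO + 17beta-estradiol, 18 hr 37C; LiveBLAzer B/G FRET substrate 2 hr RT; fluorescence intensity.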

[16] = qHTS assay to identify small molecule antagonists of the estrogen receptor alpha (ER-alpha) signaling pathway - cell viability counter screen (AID 743074; calls by dose curve;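 note: HEK293 cells carrying ER-alpha-UAS-bla reporter stimulated with 17beta-estradiol; nearly all actives have a fitted effect of over 45% in size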)

Measured: Potency

C=CCOc1c(Br)cc(Br)cc1Br
not listed: [15] | [16]
inactive: all other assays above

Cc1nc([N+](=O)[O-])cn1-c1ccc([N+](=O)[O-])cc1
not listed: [7]
inactive: all other assays above

COc1cc2c(Nc3ccc(Br)cc3F)ncnc2cc1OCC1CCN(C)CC1
inactive: [5] | [6] | [15] | [11] | [14]
active: [1] 23.9 µM | [2] 5.31 µM | [3] 5.96 µM | [4] 6.68 µM | [7] 4.73 µM | [8] 5.31 µM

CC(C)c1ccccc1O
not listed: [10] | [11] | [12] | [15]
inactive: all other assays above

Cc1cccc(NC(=S)N(C)C)c1
not listed: [10] | [11] | [12] | [14] | [15]
inactive: all other assays above

O=C(O)C(=O)Nc1cccc(-c2nn[nH]n2)c1
not listed: [10] | [11] | [12] | [13] | [15]
inactive: all other assays above

C=C(C)C(=O)OC1CC(C)CC(C)(C)C1 (stereo not drawn)
not listed: [10] | [11] | [12] | [15]
inactive: all other assays above

COc1cc2c3cc1Oc1cc(ccc1O)C[C@@H]1c4c(cc(OC)c(O)c4Oc4ccc(cc4)C[C@@H]3N(C)CC2)CC[N+]1(C)C
not listed: [10] | [11] | [12] | [15]
inactive: all other assays above

C=C(C)C(=O)OCCCCCCOC(=O)C(=C)C
not listed: [10] | [11] | [12] | [14] | [15]
inactive: all other assays above

Cc1nc2ccccc2c(=O)o1
not listed: [7] | [12]
inactive: all other assays above
